{
  "source": "PubChem BioAssay (NCATS)",
  "note": "Inconclusive results are not listed. Unmarked numbers belong to inactive results. Active and inactive are the calls of the source. Calls follow the shape of the dose curve; as a rule, active = well fitted cell-killing curve with a large enough effect; inconclusive = small, poorly fitted or top-dose-only effect; inactive = flat fitted curve, though single readings scatter. Potency is read from the fitted curve at half-maximal effect.",
  "data": [
    {"assay": "Cellular viability qHTS for adrenocortical cancer (ACC) cell line NCI-H295R (AID 1963990); also: nearly all actives have a fitted effect of over 60% in size;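 as to activity change, negative = viability loss: 0% = DMSO only wells and -100% = full killing with cytotoxic reference compound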", "details": "CellTiter-Glo ATP luminescence, 48 h; series mostly up to 46.1 µM; activity change, negative = viability loss: at the top concentration", "procedure,_shortened": "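IC50 and maximal efficacy derive from four-parameter logistic modelling of titration curves, with reads scaled between DMSO-only wells (0%) and doxorubicin hydrochloride (100% inhibition). Compounds spanned up to 46 uM over 48 h.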", "units": {"activity change, negative = viability loss": "%"}, "values": [
      {"smiles": "NCCNc1cccc2ccccc12", "Potency": "20.6 µM (active)"},
      {"smiles": "COc1ccc2c(c1)C(=O)N(CCc1ccc(S(=O)(=O)NC(=O)NC3CCCCC3)cc1)C(=O)C2(C)C", "activity change, negative = viability loss": -19.5},
      {"smiles": "c1ccc(OCc2ccc(CCCN3CCOCC3)cc2)cc1", "activity change, negative = viability loss": -14.6},
      {"smiles": "CC(=O)NCC(=O)N1[C@@H]2CC[C@H]1c1ccc(Nc3ncc(C(F)(F)F)c(NC4CCC4)n3)cc12", "Potency": "4.47 µM (active)"},
      {"smiles": "O=C(c1ccc(F)cc1)C1CCN(CCn2c(=S)[nH]c3ccccc3c2=O)CC1", "activity change, negative = viability loss": -13.9},
      {"smiles": "NC(=O)c1c(OCc2c(F)cc(Br)cc2F)nsc1NC(=O)NCCCCN1CCCC1", "Potency": "22.4 µM (active)"},
      {"smiles": "C=CCN(/C=C1\\C(=O)O[C@@H](COC)[C@]2(C)C1=C(O)C(=O)C1=C2[C@@H](OC(C)=O)C[C@]2(C)C(=O)CC[C@H]12)CC=C", "Potency": "28.2 µM (active)"},
      {"smiles": "C=CC[N+]1([C@H]2C[C@H]3[C@@H]4CC[C@H]5C[C@H](O)[C@@H](N6CCOCC6)C[C@]5(C)[C@H]4CC[C@]3(C)[C@H]2OC(C)=O)CCCC1", "activity change, negative = viability loss": -24.1},
      {"smiles": "Cc1cnc(Nc2ccc(F)cc2Cl)nc1-c1c[nH]c(C(=O)NC(CO)c2cccc(Cl)c2)c1", "note": "(stereo unspecified)", "Potency": "8.91 µM (active)"},
      {"smiles": "Cc1ccc(NC(=O)c2ccc(CN3CCN(C)CC3)cc2)cc1Nc1nccc(-c2cccnc2)n1", "Potency": "25.1 µM (active)"},
      {"smiles": "NS(=O)(=O)Oc1ccc2c3c(c(=O)oc2c1)CCCCC3", "activity change, negative = viability loss": -1.46},
      {"smiles": "NC(=S)N/N=C/c1ncccc1N", "activity change, negative = viability loss": -1.6},
      {"smiles": "CCCOC(C(=O)OC1CCN(C)CC1)(c1ccccc1)c1ccccc1", "Potency": "23.1 µM (active)"},
      {"smiles": "O=C1NC(=O)/C(=C/c2ccc3nccnc3c2)S1", "activity change, negative = viability loss": -24.2},
      {"smiles": "CCOC(=O)N1CCC(Nc2ccc(Cl)cc2N)CC1", "Potency": "16.4 µM (active)"},
      {"smiles": "CC(=C(CCOC(=O)C(C)C)SSC(CCOC(=O)C(C)C)=C(C)N(C=O)Cc1cnc(C)nc1N)N(C=O)Cc1cnc(C)nc1N", "activity change, negative = viability loss": -16.7},
      {"smiles": "COc1ccc(/C=C/C(=O)c2ccc(OC)cc2OC)cc1", "Potency": "9.2 µM (active)"},
      {"smiles": "C[C@@H](c1ccc2nccn2c1)n1nnc2ncc(-c3cnn(C)c3)nc21", "activity change, negative = viability loss": -13.2},
      {"smiles": "CCCCOc1cc(C(=O)NCCN(CC)CC)c2ccccc2n1", "Potency": "20.6 µM (active)"},
      {"smiles": "C[C@H](N)C(=O)N[C@@H](C)C(=O)NC1[C@H]2CN(c3nc4c(cc3F)c(=O)c(C(=O)O)cn4-c3ccc(F)cc3F)C[C@@H]12", "note": "(stereo partly specified)", "activity change, negative = viability loss": -15.9},
      {"smiles": "Cc1cc(O)c2ccccc2c1O", "Potency": "20.6 µM (active)"},
      {"smiles": "CCCCCCOc1ccccc1C(N)=O", "activity change, negative = viability loss": -22.3},
      {"smiles": "O=C1Nc2ccccc2C1(c1ccc(O)cc1)c1ccc(O)cc1", "activity change, negative = viability loss": 0.0188},
      {"smiles": "Cc1c(Cl)cccc1S(=O)(=O)Nc1nc(CCN2CCOCC2=O)cs1", "activity change, negative = viability loss": 5.08},
      {"smiles": "CCC(=O)OCC(=O)C1(OC(=O)CC)C(C)CC2C3CCC4=CC(=O)C=CC4(C)C3(F)C(O)CC21C", "note": "(stereo unspecified)", "Potency": "4.47 µM (active)"},
      {"smiles": "CCn1c(=O)c2c(nc(/C=C/c3ccc(OC)c(OC)c3)n2C)n(CC)c1=O", "activity change, negative = viability loss": -8.7}
    ]}
  ]
}
